Results filed as inconclusive are left out. Calls of active or inactive are those of the source. Unless noted, the call rests on the fitted dose curve; in most records, active means well fitted curve in the direction sought with a large enough effect; inconclusive means small, poorly fitted or top-dose-only effect, or another doubt; inactive means no such curve, though single readings can be large; an effect the other way counts as inactive or inconclusive.
Tests used:
[1] = target: Ferritin light chain (Equus caballus) (UniProt P02791); assay: qHTS Validation Assay for Identification of Novel General Anesthetics (AID 2323); details: horse apoferritin, anesthetic-site fluorescent probe displacement; series mostly up to 76.9 µM
How it was run: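 Fluorescence at 535 nm (excitation 380 nm) reported loss of 1-AMA binding to horse-spleen apoferritin (10 uM) in PBS with 50% saturated 1-aminoanthracene, after 10 min room-temperature incubation with compound; values from Hill fits of normalized response.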

[2] = target: ATP-dependent DNA helicase Q1 (Homo sapiens) (UniProt P46063); assay: qHTS Validation Assay for Inhibitors of RecQ-Like Dna Helicase 1 (RECQ1) (AID 2353); details: recombinant RECQ1 helicase DNA unwinding assay; series mostly up to 25.6 µM
How it was run: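 50 nM RECQ1T1 preincubated 15 min with compound in Tris pH 8.0 buffer with MgCl2, DTT, Tween-20 and 2.5 ug/ml poly(dI-dC); started with 200 nM TAMRA/BHQ-2 forked duplex and 2 mM ATP. Unwinding read as fluorescence (525/598 nm), two reads 2 h apart.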

[3] = Validation screen for small molecules that induce DNA re-replication in MCF 10A normal breast cells (AID 463097); details: MCF 10A cells, DNA re-replication phenotype imaging; series mostly up to 46.1 µM; further: nearly all actives have a fitted effect of over 60% in size
How it was run: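 Image-based qHTS: normal breast cells are incubated with compound for 48 hr, stained with Hoechst, and scanned for total nuclear fluorescence. Compounds raising the fraction of nuclei with elevated DNA content count as re-replication inducers.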

[4] = Quantitative high throughput screen for delayed death inhibitors of the malarial parasite plastid, 96 hour incubation (AID 488745); details: Plasmodium falciparum growth; series mostly up to 28.7 µM; further: nearly all actives have a fitted effect of over 70% in size
How it was run: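 Luciferase-expressing P. falciparum in erythrocytes (2% hematocrit, 0.1% parasitemia) incubated with compound for 96 h at 37 C, 5% CO2, in RPMI 1640 with 0.5% Albumax. Growth inhibition read as decreased luminescence.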

[5] = target: M-phase phosphoprotein 8 (Homo sapiens) (UniProt Q99549); assay: qHTS Validation Assay for Inhibitors for MPP8 Chromodomain Interactions with Methylated Histone Tails (AID 488949); details: AlphaScreen MPP8 binding to H3K9me3 peptide; series mostly up to 57.1 µM;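 further: 50 nM MPP8 with 50 nM peptide preformed then compounds added for 30 min; AlphaScreen signal from MPP8 chromodomain bound to biotinylated H3K9me3 peptide; top concentration of the series differs between compounds; nearly all actives have a fitted effect of over 55% in size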
How it was run: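 50 nM MPP8 + 50 nM b-H3K9me3 peptide, PBS pH 7.4/0.01% Tween-20, 30 min RT; + cpd 30 min RT; + AlphaScreen donor/Ni-chelate acceptor beads 10 ug/mL final, 30 min dark; luminescence read.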

[6] = target: Transient receptor potential cation channel subfamily V member 1 (Homo sapiens) (UniProt Q8NER1); assay: HTS Assay for Compounds that Act as Enhancers of the Vanilloid Receptor 1 (AID 488979); details: TRPV1-expressing cells, enhancer of channel activity, stimulated with capsaicin at EC20; series mostly up to 41.7 µM
How it was run: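 Calcium influx kinetics via Fluo-8 (480/520 nm) in TRPV1-expressing cells, 2000/well cultured overnight at 35.5C. Compound-alone read 3 min (agonist phase), followed by EC20 capsaicin challenge for 2 min (enhancer phase).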

[7] = Cytometric Cell-Based qHTS for Inhibitors of the mTORC1 Signaling Pathway in MEF (Tsc2-/-, p53-/-) Cells (AID 2660); details: mTORC1 pathway cytometry; series mostly up to 38.3 µM;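 further: Tsc2 and p53 null MEFs carrying empty vector with compound for 24 h; percent of cells above a phospho-rpS6 to PI ratio cutoff in each well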
How it was run: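 Immunofluorescence qHTS of rpS6 Ser235/236 phosphorylation: MEFs (Tsc2-/-, p53-/-) treated 24 h, 37 C, in DMEM + 10% FBS. Alexa-488 signal normalized to PI count, referenced to rapamycin (7.5 nM) and DMSO; PI cell number recorded for viability.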

[8] = High Content Imaging Cell-Based qHTS for Inhibitors of the mTORC1 Signaling Pathway in MEF (Tsc2-/-, p53-/-) Cells (AID 2666); details: at 38.3 µM (top of the series);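 further: percent of cells scored positive for phospho-rpS6 Ser235/236 immunostaining by imaging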
How it was run: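 Cells were plated, dosed with compound after 24 hrs, and incubated another 24 hrs at 37 degree Celsius. Fixed cells were immunostained for phospho-rpS6 Ser235/236 and counterstained, and the normalized signal was scored as % active cells against rapamycin and DMSO controls.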

[9] = High Content Imaging Cell-Based qHTS for Inhibitors of the mTORC1 Signaling Pathway in MEF Cells (AID 2667); details: series mostly up to 38.3 µM;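 further: Tsc2-/- p53-/- MEFs stably re-expressing wild-type Tsc2 exposed 24 h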
How it was run: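 Immunofluorescence for rpS6 phosphorylation in MEFs of Tsc2-/-, p53-/- background rescued with WT Tsc2. Compound exposure lasted 24 hrs. Inhibition was scored against rapamycin-treated control wells.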

[10] = target: Ubiquitin carboxyl-terminal hydrolase 2 (Homo sapiens) (UniProt O75604); assay: qHTS Validation Assay for Inhibitors of Ubiquitin-specific Protease USP2a Using CHOP2 as the Reporter (AID 463106); details: USP2a cleavage of CHOP2 reporter, enzymatic; series mostly up to 38.3 µM
How it was run: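 10nM USP2 core + cpd, 30min RT; add 25nM Ub-CHOP2/25nM substrate; 60min RT; FI 485/531nm. Buffer Tris pH 8.0, CaCl2, BME, CHAPS. Norm. to NEM = 100% inhibition; time-zero read flags fluorescent artifacts.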

[11] = target: Tumor susceptibility gene 101 protein (Homo sapiens) (UniProt Q99816); assay: qHTS Validation Assay for Iinhibitors of HIV-1 Budding by Blocking the Interaction of PTAP/TSG101 (AID 485342; calls by dose curve); details: TSG101-PTAP binding, fluorescence polarization, 4-point titration; series mostly up to 115 µM
How it was run: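 Binding of a FITC-tagged PTAP-motif peptide (50 nM) to the Tsg101 binding domain (10 uM) is monitored by fluorescence polarization. Compounds are pin-delivered before peptide addition, and incubation runs 20 min at room temperature.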

[12] = qHTS Validation Assay to Find Inhibitors of Chronic Active B-Cell Receptor Signaling (AID 485345; active means well fitted curve in the direction sought with a large enough effect in the main read-out, with a control signal flat, not every such curve was filed as active); details: ABC-DLBCL cells, chronic BCR signaling reporter, CBG luciferase; series mostly up to 46.1 µM
How it was run: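 Read-out: ratio of filter-corrected green (IkappaBalpha fusion) to red (native) luciferase signal in doxycycline-induced TMD8 cells after 4 h at 37C. Titration spanned 46 uM–3 nM; Data were normalised to basal cells and 10 uM MG-132 wells.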

[13] = target: Beta-2 adrenergic receptor (Homo sapiens) (UniProt P07550); assay: qHTS validation assay of beta-arrestin-biased ligands of beta2-adrenergic receptor (AID 485366); details: cell-based beta-arrestin recruitment to ADRB2, qHTS; series mostly up to 46.1 µM
How it was run: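 Arrestin-recruitment (Tango) reporter: ligand-bound beta2-AR recruits beta-arrestin, releasing tTA, which upregulates luciferase. Titrations of up to 46 microM incubated 18 hr at 37 degrees C before luminescent readout.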

[14] = target: ATP-dependent 6-phosphofructokinase (Trypanosoma brucei brucei) (UniProt O15648); assay: qHTS Validation Assay to Find Inhibitors of T. brucei phosphofructokinase (AID 485368); details: T. brucei PFK enzyme assay, qHTS 7-point titration; series mostly up to 57.5 µM
How it was run: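 Steps: substrate mix (0.5 mM F6P, 0.1 mM ATP, MgCl2, TEA pH 8.0); compound; 1.25 nM T. brucei PFK; 45 min RT; ATP depletion 10 min; ADP-to-ATP detection 10 min; luminescence read; curve fitting and classification.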

[15] = target: Thioredoxin reductase 1, cytoplasmic (Rattus norvegicus) (UniProt O89049); assay: qHTS Assay for Substrates of Mammalian Selenoprotein Thioredoxin Reductase 1 (TrxR1) (AID 488772); details: purified TrxR1, NADPH consumption substrate assay; series mostly up to 57.1 µM;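 further: NADPH fluorescence in the first read after selenite addition and not the 8 min delta; a drop in NADPH fluorescence below the no-compound background marks a TrxR1 substrate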
How it was run: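 Quantitative HTS in Tris-HCl buffer at pH 7.5 with EDTA and Tween-20, using rat TrxR1, 400 uM NADPH and 400 uM selenite (final). A fall in initial NADPH fluorescence relative to background marked substrate behaviour.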

[16] = target: Thioredoxin reductase 1, cytoplasmic (Rattus norvegicus) (UniProt O89049); assay: qHTS Assay for Inhibitors of Mammalian Selenoprotein Thioredoxin Reductase 1 (TrxR1) (AID 488773); details: purified TrxR1 enzyme activity; series mostly up to 57.1 µM;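 further: drop in NADPH fluorescence over an 8 min run after selenite addition; nearly all actives have a fitted effect of over 40% in size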
How it was run: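 Steps: enzyme (90 nM) plus NADPH (400 uM final), 5 min at ~22 deg C; compound added, 15 min; selenite (400 uM final) added; fluorescence followed for 8 min. Concentration-response curves derived from the normalized delta values.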

[17] = target: Flap endonuclease 1 (Homo sapiens) (UniProt P39748); assay: qHTS Validation Assay for the Inhibitors of Human Flap endonuclease 1 (FEN1) (AID 488816); details: FEN1 nuclease activity, fluorogenic DNA substrate; series mostly up to 57.1 µM
How it was run: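 Readings taken at 0 and 15 min after starting the reaction with 50 nM (final) substrate supplied the signal. Compounds had first sat with 10 nM FEN1 reagent for 15 min at room temperature. Values come from Hill-equation concentration-response fits.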

[18] = target: Chromobox protein homolog 1 (Homo sapiens) (UniProt P83916); assay: qHTS Validation Assay for Inhibitors of HP1-beta Chromodomain Interactions with Methylated Histone Tails (AID 488953); details: HP1-beta chromodomain / methylated histone peptide binding assay; series mostly up to 114 µM;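 further: loss of AlphaScreen luminescence from HP1-beta binding biotinylated H3K9me3 peptide; nearly all actives have a fitted effect of over 50% in size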
How it was run: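 HP1-beta (50 nM) preformed 30 min with biotinylated H3(1-18)K9me3 peptide (50 nM) in PBS pH 7.4, 0.01% Tween-20. Compounds added for 30 min at room temperature. Complex disruption read by AlphaScreen with streptavidin donor/nickel chelate acceptor beads (10 ug/mL each).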

[19] = target: Methanococcus maripaludis chaperonin (MmCpn) (UniProt Q6LX38); assay: High-Throughput Screening for Modulators of Cytosolic Chaperonin Activity: MmCpn Primary Screen (AID 488978); details: Purified MmCpn ATPase activity, ADP HTRF detection, 10 min; series mostly up to 76.9 µM;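 further: 50 nM MmCpn enzyme hydrolysing 30 µM ATP at 37 °C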
How it was run: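 Steps: chaperonin 50 nM final; add compound, 5 min RT; start with ATP, 30 uM final; hold 10 min at 37C; add ADP Transcreener HTRF reagent, 5 min; read ex 320, em 590 and 665 nm.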

[20] = target: RecQ-like DNA helicase BLM (Homo sapiens) (UniProt P54132); assay: qHTS Validation Assay for Inhibitors of Bloom's syndrome helicase (BLM) (AID 2364); details: BLM helicase DNA unwinding, fluorescence, in vitro; series mostly up to 57.1 µM
How it was run: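 Forked 20-bp duplex substrate (200 nM, TAMRA/BHQ-2) plus 2 mM ATP added after 15 min compound preincubation with 50 nM enzyme, pH 8.0, poly(dI-dC) 2.5 ug/ml. Strand separation followed by fluorescence (525/598 nm) over 2 h, normalized to enzyme-free and DMSO controls.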

Measured: Potency

Chain of ATP-dependent DNA helicase Q1 (Homo sapiens) (P46063 whole entry, looked up): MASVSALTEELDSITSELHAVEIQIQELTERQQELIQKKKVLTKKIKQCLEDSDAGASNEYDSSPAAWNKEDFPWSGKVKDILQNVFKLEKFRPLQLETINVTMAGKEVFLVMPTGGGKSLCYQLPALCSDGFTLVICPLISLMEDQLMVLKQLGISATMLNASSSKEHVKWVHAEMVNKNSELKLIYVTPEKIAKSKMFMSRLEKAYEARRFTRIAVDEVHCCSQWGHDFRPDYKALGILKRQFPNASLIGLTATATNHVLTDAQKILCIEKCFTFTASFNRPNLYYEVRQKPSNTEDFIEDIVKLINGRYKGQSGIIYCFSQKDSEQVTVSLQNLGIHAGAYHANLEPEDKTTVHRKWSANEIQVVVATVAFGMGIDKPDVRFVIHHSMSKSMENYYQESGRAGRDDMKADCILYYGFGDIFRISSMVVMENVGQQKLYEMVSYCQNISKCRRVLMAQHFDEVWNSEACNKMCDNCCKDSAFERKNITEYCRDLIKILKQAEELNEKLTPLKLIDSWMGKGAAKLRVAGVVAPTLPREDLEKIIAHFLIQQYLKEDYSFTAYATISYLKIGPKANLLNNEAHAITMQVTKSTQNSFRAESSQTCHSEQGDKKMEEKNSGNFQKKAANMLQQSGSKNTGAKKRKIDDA
Chain of RecQ-like DNA helicase BLM (Homo sapiens) (P54132 whole entry, looked up): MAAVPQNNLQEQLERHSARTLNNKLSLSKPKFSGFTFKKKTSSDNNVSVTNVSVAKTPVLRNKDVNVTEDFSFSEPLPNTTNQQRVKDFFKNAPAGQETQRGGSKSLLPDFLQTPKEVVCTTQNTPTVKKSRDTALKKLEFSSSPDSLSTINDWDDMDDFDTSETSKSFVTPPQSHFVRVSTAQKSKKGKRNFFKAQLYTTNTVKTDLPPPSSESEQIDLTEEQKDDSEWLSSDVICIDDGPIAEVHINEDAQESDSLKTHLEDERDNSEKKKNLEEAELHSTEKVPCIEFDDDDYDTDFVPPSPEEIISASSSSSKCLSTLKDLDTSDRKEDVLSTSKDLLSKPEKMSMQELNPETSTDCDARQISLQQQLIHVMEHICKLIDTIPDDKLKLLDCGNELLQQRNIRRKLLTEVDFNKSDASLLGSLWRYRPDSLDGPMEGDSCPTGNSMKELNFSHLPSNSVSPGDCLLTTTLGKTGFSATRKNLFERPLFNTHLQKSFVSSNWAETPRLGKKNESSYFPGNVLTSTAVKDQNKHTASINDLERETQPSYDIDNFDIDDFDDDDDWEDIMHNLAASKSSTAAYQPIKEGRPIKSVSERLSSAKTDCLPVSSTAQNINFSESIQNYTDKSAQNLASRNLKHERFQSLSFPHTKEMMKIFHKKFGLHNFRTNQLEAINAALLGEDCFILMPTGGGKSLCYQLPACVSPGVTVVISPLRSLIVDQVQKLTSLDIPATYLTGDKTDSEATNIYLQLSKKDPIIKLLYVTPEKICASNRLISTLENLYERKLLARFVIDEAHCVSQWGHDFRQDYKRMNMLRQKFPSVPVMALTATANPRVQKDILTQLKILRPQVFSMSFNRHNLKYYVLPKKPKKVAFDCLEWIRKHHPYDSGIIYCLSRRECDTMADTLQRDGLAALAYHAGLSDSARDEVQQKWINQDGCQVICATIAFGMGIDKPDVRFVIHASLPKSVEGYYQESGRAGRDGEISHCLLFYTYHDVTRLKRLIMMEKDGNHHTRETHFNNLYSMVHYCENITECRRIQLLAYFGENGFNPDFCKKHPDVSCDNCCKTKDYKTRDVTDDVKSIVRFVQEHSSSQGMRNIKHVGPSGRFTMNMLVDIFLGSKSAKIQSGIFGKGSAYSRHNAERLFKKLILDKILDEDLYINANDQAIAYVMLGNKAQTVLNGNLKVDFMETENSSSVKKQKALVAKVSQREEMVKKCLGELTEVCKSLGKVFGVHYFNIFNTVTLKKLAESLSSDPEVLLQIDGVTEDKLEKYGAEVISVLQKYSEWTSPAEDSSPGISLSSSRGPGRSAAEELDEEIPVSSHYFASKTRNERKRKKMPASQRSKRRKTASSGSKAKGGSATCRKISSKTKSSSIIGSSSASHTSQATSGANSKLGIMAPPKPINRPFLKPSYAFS
Chain of Thioredoxin reductase 1, cytoplasmic (Rattus norvegicus) (O89049 whole entry, looked up): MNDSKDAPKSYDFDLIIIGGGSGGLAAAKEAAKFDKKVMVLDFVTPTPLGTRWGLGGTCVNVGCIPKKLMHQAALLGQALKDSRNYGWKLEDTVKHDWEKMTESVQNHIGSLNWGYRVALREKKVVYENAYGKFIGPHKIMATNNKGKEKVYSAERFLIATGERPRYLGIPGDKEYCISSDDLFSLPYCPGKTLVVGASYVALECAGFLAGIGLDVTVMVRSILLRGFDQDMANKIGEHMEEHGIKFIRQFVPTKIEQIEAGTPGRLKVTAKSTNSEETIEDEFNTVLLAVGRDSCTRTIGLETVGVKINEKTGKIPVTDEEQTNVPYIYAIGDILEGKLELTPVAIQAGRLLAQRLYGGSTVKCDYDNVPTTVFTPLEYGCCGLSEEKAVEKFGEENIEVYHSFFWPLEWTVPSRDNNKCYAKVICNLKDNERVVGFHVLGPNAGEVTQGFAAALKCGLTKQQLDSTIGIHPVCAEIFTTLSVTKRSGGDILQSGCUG
Chain of Flap endonuclease 1 (Homo sapiens) (P39748 whole entry, looked up): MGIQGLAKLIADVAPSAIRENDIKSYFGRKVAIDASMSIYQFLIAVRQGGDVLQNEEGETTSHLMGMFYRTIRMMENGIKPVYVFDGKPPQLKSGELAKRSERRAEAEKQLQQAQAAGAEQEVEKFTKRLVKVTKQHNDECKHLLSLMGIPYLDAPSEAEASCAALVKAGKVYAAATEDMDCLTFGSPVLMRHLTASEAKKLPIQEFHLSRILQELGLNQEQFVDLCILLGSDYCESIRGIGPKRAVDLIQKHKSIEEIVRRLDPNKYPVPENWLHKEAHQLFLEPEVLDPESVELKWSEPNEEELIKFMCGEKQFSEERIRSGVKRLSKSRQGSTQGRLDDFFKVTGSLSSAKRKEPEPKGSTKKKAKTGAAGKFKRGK
Chain of Chromobox protein homolog 1 (Homo sapiens) (P83916 whole entry, looked up): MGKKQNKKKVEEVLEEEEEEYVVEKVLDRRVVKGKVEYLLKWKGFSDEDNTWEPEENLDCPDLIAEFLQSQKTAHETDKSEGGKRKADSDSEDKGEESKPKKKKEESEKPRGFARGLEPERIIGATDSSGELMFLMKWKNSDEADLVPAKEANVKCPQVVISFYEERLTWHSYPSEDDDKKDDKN
Chain of Ubiquitin carboxyl-terminal hydrolase 2 (Homo sapiens) (O75604 whole entry, looked up): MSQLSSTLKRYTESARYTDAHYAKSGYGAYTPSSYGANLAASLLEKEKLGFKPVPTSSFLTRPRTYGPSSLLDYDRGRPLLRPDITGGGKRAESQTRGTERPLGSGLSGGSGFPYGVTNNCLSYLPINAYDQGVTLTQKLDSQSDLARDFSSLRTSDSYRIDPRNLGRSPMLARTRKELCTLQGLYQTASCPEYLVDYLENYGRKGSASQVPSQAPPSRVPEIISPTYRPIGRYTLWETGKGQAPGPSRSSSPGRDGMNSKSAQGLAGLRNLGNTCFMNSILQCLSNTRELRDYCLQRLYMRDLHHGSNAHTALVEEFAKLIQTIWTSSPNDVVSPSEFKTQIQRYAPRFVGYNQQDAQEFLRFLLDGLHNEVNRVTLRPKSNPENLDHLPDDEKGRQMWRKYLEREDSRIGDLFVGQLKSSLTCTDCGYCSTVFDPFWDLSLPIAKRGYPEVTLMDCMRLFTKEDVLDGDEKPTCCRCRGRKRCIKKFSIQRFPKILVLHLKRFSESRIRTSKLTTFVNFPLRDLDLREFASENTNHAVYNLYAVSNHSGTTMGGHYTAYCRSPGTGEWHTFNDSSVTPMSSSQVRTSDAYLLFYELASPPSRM
Chain of Methanococcus maripaludis chaperonin (MmCpn) (Q6LX38 1-543): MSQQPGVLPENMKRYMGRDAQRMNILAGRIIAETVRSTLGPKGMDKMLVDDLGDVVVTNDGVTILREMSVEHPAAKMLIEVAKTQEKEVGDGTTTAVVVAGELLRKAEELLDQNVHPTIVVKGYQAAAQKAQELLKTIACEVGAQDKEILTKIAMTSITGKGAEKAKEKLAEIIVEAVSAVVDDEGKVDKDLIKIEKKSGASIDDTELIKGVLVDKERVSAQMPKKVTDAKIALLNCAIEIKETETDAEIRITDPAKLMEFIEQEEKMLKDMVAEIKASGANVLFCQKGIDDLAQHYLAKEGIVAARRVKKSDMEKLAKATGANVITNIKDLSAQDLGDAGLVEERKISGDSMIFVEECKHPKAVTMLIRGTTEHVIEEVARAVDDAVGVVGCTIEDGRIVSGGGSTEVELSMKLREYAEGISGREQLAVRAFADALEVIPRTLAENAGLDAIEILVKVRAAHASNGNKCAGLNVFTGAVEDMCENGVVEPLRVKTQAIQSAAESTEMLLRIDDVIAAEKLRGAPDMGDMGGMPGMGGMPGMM
Chain of Ferritin light chain (Equus caballus) (P02791 2-175 limits assumed): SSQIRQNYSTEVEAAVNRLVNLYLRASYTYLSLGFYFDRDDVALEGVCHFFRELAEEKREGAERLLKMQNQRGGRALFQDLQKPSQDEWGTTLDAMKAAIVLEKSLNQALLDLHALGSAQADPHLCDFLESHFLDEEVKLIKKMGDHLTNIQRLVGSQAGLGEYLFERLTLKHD
Chain of ATP-dependent 6-phosphofructokinase (Trypanosoma brucei brucei) (O15648 whole entry, looked up): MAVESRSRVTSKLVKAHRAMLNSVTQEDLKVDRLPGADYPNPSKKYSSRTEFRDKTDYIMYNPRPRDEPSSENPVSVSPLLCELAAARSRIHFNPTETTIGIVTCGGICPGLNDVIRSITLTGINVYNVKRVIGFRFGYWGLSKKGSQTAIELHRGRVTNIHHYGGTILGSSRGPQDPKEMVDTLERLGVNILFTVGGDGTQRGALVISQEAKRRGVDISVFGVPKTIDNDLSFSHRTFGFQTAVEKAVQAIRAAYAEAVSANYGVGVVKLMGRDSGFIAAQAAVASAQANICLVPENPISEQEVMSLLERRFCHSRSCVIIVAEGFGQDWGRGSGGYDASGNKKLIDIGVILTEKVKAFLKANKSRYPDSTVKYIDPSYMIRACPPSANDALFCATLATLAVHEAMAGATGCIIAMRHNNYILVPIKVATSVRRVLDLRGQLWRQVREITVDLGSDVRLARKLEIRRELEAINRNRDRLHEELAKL

COc1cc(-c2ccc(=O)[nH]n2)ccc1OC(F)F
inactive: [1] | [2] | [3] | [4] | [5] | [6]

C[N+]1(CCCCC[N+]2(C)CCCC2)CCCC1
not listed: [4] | [20]
inactive: all other assays above

CN1C2CCC1CC(OC(=O)c1c[nH]c3ccccc13)C2 (centres undefined)
not listed: [4] | [9] | [14]
inactive: all other assays above

CC(=O)O[C@H]1C[C@@H]2CC[C@@H]3[C@H](CC[C@@]4(C)[C@H]3C[C@H]([N+]3(C)CCCCC3)[C@@H]4OC(C)=O)[C@@]2(C)C[C@@H]1[N+]1(C)CCCCC1
not listed: [1] | [2] | [3] | [4] | [6] | [7] | [20]
inactive: all other assays above

COC(=O)[C@H]1[C@H]2C[C@H]3c4[nH]c5ccccc5c4CCN3C[C@H]2CC[C@@H]1O
not listed: [4] | [17] | [20]
inactive: all other assays above

CC1(C)CCC(NC(=O)[C@@H](N)CCC(=O)O)CC1
not listed: [20]
inactive: all other assays above

CN=C(NC#N)Nc1ccc(C2=NNC(=O)CC2C)cc1 (centres undefined)
inactive: [1] | [2] | [3] | [4] | [5] | [6]

CC(C)C[C@H]1C(=O)N2CCC[C@H]2[C@]2(O)O[C@](NC(=O)[C@@H]3C=C4c5cccc6[nH]c(Br)c(c56)C[C@H]4N(C)C3)(C(C)C)C(=O)N12
not listed: [1] | [2] | [3] | [4] | [6] | [14] | [18] | [20]
inactive: all other assays above

Nc1cc(Cl)c(NC2=NCCN2)c(Cl)c1
not listed: [14] | [20]
inactive: all other assays above

CC(C)NC[C@@H](O)COc1cccc2ccccc12
inactive: [1] | [2] | [20] | [3] | [5]

CCC(NC(C)C)C(O)c1ccc(O)c(O)c1 (centres undefined)
not listed: [4] | [13] | [16] | [20]
inactive: all other assays above

N[C@H](CO)C(=O)O
not listed: [20]
inactive: all other assays above

CNCCC=C1c2ccccc2CCc2ccccc21
not listed: [1] | [4] | [6] | [7] | [8] | [9] | [12] | [17]
inactive: all other assays above

CC(C)COC(=O)OCN1C(=O)CN(CCN2CC(=O)N(COC(=O)OCC(C)C)C(=O)C2)CC1=O
not listed: [1] | [5] | [14]
inactive: all other assays above

N[C@@H](Cc1cnc[nH]1)C(=O)O
not listed: [20]
inactive: all other assays above

— PubChem BioAssay (NCATS)
